# Source: PubChem BioAssay
# The source made the active and inactive calls. Unless noted, how the calls were made is not given here.
# Columns and labels:
# [1] = compound effects on lung adenocarcinoma cell viability – A549, calcein-AM fluorescence, 48 h, basal, profiling panel (AID 1162); conditions: higher = more signal; further: test concentration not given here
# [2] = compound effects on differentiated 3T3-L1 adipocyte viability – cell-based, 3T3-L1 adipocytes, calcein-AM fluorescence, 48 h, basal, profiling panel (AID 1163); conditions: 3T3-L1 adipocytes viability, higher = more signal; further: test concentration not given here
# [3] = compound effects on hepatocellular carcinoma cell viability – HepG2, calcein-AM fluorescence, 48 h, basal, profiling panel (AID 1164); conditions: higher = more signal; further: test concentration not given here
# [4] = compound effects on multiple myeloma cell viability – MM1S, calcein-AM fluorescence, 48 h, basal, profiling panel (AID 1165); conditions: higher = more signal; further: test concentration not given here
# [5] = calcein-AM signal in unstimulated myeloma cells – cell-based, calcein-AM fluorescence, 48 h, PK04 Diversity Set, profiling panel (AID 1166); conditions: RPMI8226 myeloma viability, higher = more signal;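 further: cells grown under basal conditions without added stimulus; test concentration not given here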
# [6] = JC-1 mitochondrial signal, unstimulated HepG2 cells – cell-based, JC-1 fluorescence, 24 h, 100 nL compound, profiling panel (AID 1167); conditions: HepG2 mitochondrial potential, higher = more signal; further: test concentration not given here
# [7] = JC-1 mitochondrial signal, unstimulated adipocytes – cell-based, JC-1 fluorescence, 3T3-L1 adipocytes, 24 h, 100 nL compound, profiling panel (AID 1168); conditions: JC-1 mitochondrial fluorescence, higher = more signal, called active from +8 up or from −8 down; further: test concentration not given here
# [8] = JC-1 mitochondrial signal, unstimulated myeloma cells – cell-based, JC-1 fluorescence, RPMI8226, 24 h, 100 nL compound, profiling panel (AID 1169); conditions: JC-1 mitochondrial potential fluorescence, higher = more signal; further: test concentration not given here
# [9] = JC-1 mitochondrial signal, unstimulated MM1S myeloma – cell-based, JC-1 fluorescence, 24 h, 100 nL compound, profiling panel (AID 1170); conditions: MM1S mitochondrial potential, higher = more signal; further: test concentration not given here
# [10] = resazurin metabolic signal in A549 cells – cell-based, resazurin fluorescence, 24 h, PK04 Diversity Set, profiling panel (AID 1171); conditions: A549 viability, higher = more signal, called active from +8 up or from −8 down; further: test concentration not given here
# [11] = resazurin metabolic signal in HepG2 cells – cell-based, resazurin fluorescence, 24 h, PK04 Diversity Set, profiling panel (AID 1172); conditions: HepG2 viability, higher = more signal; further: test concentration not given here
# [12] = budding yeast growth changes without added modifier – OD600, strain BY4716, 24 h, basal condition, primary screen (AID 1173); conditions: S. cerevisiae BY4716 growth, OD600, 24 h; higher = more signal, called active from +8 up or from −8 down
# [13] = viability profiling in MM1S myeloma cells – cell-based, resazurin fluorescence, basal, 24 h, PK04 Diversity Set, profiling panel (AID 1174); conditions: higher = more signal, called active from +8 up or from −8 down; further: test concentration not given here
# [14] = target: Dihydroorotate dehydrogenase (quinone), mitochondrial (Plasmodium falciparum (isolate 3D7)) (UniProt Q08210); experiment: inhibition of P. falciparum DHODH – biochemical, C-terminal His tag, absorbance 600 nm, primary screen (AID 1175); conditions: PfDHODH enzyme, DCIP absorbance 600 nm; higher = more signal, called active from +8 up or from −8 down;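 further: recombinant parasite enzyme with a five histidine tag at its C terminus; test concentration not given here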
# Sequence of Dihydroorotate dehydrogenase (quinone), mitochondrial (Plasmodium falciparum (isolate 3D7)) (Q08210 whole entry, looked up): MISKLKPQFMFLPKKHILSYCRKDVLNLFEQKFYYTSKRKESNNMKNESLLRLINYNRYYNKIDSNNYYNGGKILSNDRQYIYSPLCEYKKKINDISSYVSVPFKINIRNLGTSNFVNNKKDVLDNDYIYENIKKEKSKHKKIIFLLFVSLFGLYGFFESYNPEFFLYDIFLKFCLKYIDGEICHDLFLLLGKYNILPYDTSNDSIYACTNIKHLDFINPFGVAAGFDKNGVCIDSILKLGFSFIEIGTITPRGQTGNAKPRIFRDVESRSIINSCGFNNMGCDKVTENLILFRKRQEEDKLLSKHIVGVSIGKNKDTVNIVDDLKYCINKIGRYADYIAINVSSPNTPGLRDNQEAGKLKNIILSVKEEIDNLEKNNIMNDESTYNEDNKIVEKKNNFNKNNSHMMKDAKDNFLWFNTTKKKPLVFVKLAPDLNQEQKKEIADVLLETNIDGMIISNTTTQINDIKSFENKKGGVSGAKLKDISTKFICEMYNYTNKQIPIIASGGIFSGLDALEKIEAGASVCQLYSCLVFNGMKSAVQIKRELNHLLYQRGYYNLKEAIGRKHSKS
# [15] = inhibition of PAO1 biofilm formation – strain PAO1, LB-PBS medium, absorbance 600 nm, primary screen (AID 1176); further: test concentration not given here; conditions: P. aeruginosa PAO1 growth/biofilm, A600, 12 h; higher = more signal
# [16] = growth modulation of vineyard yeast isolate – strain RM11-1a, OD600, basal, 24 h, primary screen (AID 1177);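 further: cultures grown under basal conditions with no added stressor; test concentration not given here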; conditions: S. cerevisiae RM11-1a growth, OD600, 24 h; higher = more signal, called active from +8 up or from −8 down
# [17] = growth of efflux-deficient E. coli DRC39 – strain DRC39, OD650, 24 h, E. coli filamentation inducers, primary screen (AID 1178);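 further: growth measured as culture turbidity by optical density at 650 nm; test concentration not given here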; conditions: E. coli DRC39 acrAB, higher = more signal, called active from +8 up or from −8 down
# [18] = growth of efflux-deficient E. coli DRC39 – strain DRC39, OD650, 48 h, E. coli filamentation inducers, primary screen (AID 1179);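 further: screen aims at cell division blockers that make cells filament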; conditions: E. coli DRC39 delta-acrAB growth, higher = more signal, called active from +8 up or from −8 down
# [19] = viability profiling in RPMI8226 myeloma cells – cell-based, resazurin fluorescence, basal, 24 h, PK04 Diversity Set, profiling panel (AID 1180); conditions: higher = more signal;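 further: RPMI8826 multiple myeloma cell line at 5000 cells per well; test concentration not given here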
# [20] = target: E3 ubiquitin-protein ligase XIAP (Homo sapiens) (UniProt P98170); experiment: small molecules binding XIAP protein – biophysical, small-molecule microarray, fluorescence 635 nm, primary screen (AID 1181); conditions: higher = more signal;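 further: score merges 667 nm emission and signal to noise over triplicate slides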
# Sequence of E3 ubiquitin-protein ligase XIAP (Homo sapiens) (P98170 whole entry, looked up): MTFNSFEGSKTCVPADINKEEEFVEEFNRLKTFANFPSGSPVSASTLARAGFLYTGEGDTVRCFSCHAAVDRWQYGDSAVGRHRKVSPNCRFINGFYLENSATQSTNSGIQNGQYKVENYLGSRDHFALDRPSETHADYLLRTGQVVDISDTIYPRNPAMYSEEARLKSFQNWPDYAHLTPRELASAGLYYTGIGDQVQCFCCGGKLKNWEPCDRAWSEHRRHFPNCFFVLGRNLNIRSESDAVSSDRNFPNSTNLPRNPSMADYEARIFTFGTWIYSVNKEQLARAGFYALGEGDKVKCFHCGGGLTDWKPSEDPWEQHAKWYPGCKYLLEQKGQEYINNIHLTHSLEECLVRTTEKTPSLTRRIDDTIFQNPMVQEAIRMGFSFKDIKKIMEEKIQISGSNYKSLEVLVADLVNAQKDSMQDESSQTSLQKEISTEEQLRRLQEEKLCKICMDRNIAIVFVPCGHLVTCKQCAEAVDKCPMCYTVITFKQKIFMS
Compound,z-score [1],z-score [2],z-score [3],z-score [4],z-score [5],z-score [6],z-score [7],z-score [8],z-score [9],z-score [10],z-score [11],z-score [12],z-score [13],composite z-score [14],z-score [15],z-score [16],z-score [17],z-score [18],z-score [19],composite z-score [20]
CCOC(=O)C[C@H]1[C@H](OC(=O)c2ccc(C(=O)c3ccccc3)cc2)[C@@H](NC(=O)Cc2ccc(OC)cc2)c2cc(OCCCO)ccc2N1C(=O)c1ccccc1,0.0281,-0.005,0.544,-0.272,-0.399,0.425,-0.386 (inactive),0.428,-0.107,0.69 (inactive),0.0566,0.29 (inactive),-0.292 (inactive),-0.517 (inactive),0.325 (inactive),-0.193 (inactive),-0.307 (inactive),-0.215 (inactive),-0.268,0.169
Cn1cccc1C(O)C1C=CC2C(=O)NC(=O)C2N1Nc1ccc(Cl)cc1Cl (stereo not given),-0.924,-0.457,-1.5,-3.45,-2.24,-2.72,-1.36 (inactive),-0.929,0.234,-0.299 (inactive),-1.75,-3.53 (inactive),-1.86 (inactive),0.121 (inactive),1.69 (inactive),0.441 (inactive),-1.09 (inactive),-1.28 (inactive),-1.98,0.315
COc1ccc(NC(=O)O[C@H]2[C@H](OC(=O)Nc3ccccc3)[C@@H](OC(=O)Nc3ccccc3)[C@@H](OC)O[C@@H]2CO)cc1,-1.42,0.635,-1.17,-1.18,-2.26,-0.107,-0.261 (inactive),-0.765,-1.06,-2.97 (inactive),-1.58,0.559 (inactive),-2.86 (inactive),1.1 (inactive),0.304 (inactive),2.89 (inactive),0.717 (inactive),-0.141 (inactive),-1.61,0.131
CC(c1ccccc1)C(O)C1C=CC2C(=O)N(c3ccccc3)C(=O)C2N1Nc1ccc([N+](=O)[O-])cc1 (stereo not given),-0.898,-0.755,0.204,0.48,-0.129,-0.411,-1 (inactive),-1.03,-1.44,1.07 (inactive),0.796,0.326 (inactive),0.831 (inactive),0.101 (inactive),0.449 (inactive),0.399 (inactive),-0.821 (inactive),0.434 (inactive),0.538,-0.334
CCCCC=C[C@@H](NC(=O)c1ccc(-c2ccccc2)cc1)c1ccccc1,-1.58,-0.768,-1.47,-0.795,-2.1,-4.15,0.045 (inactive),-0.741,-0.819,-0.305 (inactive),0.272,-0.447 (inactive),-0.821 (inactive),0.34 (inactive),0.191 (inactive),0.491 (inactive),-0.335 (inactive),-0.0289 (inactive),-1.75,-0.0272
C=C(/C(=C/C[C@@H](OC(C)=O)c1cccc(OCCO)c1)c1cc(C(=O)OC)ccc1OC)C(C)C,-0.0413,0.0983,-0.159,-0.881,-0.264,1.86,-0.789 (inactive),0.373,-0.682,2.17 (inactive),1.47,-0.0321 (inactive),0.172 (inactive),-1.4 (inactive),-0.153 (inactive),0.258 (inactive),0.233 (inactive),0.547 (inactive),0.883,-0.0622
C=C(C)C1CCC(C(O)C2C=CC3C(=O)N(C)C(=O)C3N2N2CCCCC2)CC1 (stereo not given),-1.25,-1.16,-0.774,-0.683,-0.665,-1.38,-1.53 (inactive),0.887,-0.31,0.262 (inactive),-0.689,0.08 (inactive),-1.19 (inactive),0.112 (inactive),0.751 (inactive),1.82 (inactive),-0.742 (inactive),-0.654 (inactive),-0.954,0.62
CCOC(=O)c1ccc(NC(=O)O[C@H]2[C@H](OC(=O)Nc3ccc4c(c3)OCO4)[C@@H](OC(=O)Nc3ccc4c(c3)OCO4)[C@@H](OC)O[C@@H]2CO)cc1,-0.742,0.558,-1.09,-1.05,-0.141,0.305,0.463 (inactive),-0.66,-0.979,-0.214 (inactive),-0.741,1.1 (inactive),-0.849 (inactive),0.0737 (inactive),2.08 (inactive),2.29 (inactive),1.04 (inactive),-0.0515 (inactive),-0.836,0.519
CC(=O)c1ccc(C(O)C2C=CC3C(=O)N(c4ccccc4)C(=O)C3N2Nc2ccc(C#N)cc2)cc1 (stereo not given),-0.53,-0.292,-0.477,-0.262,-0.821,-1.19,-1.06 (inactive),-0.257,-0.0349,-0.178 (inactive),-1.04,-2.04 (inactive),-0.848 (inactive),-0.946 (inactive),0.695 (inactive),-0.826 (inactive),-0.821 (inactive),-0.433 (inactive),-1.84,-0.396
